Measurements taken from PubChem BioAssay AID651598 (Sanford-Burnham Center for Chemical Genomics, 2012).
Values joined by “and” are separate entries in the source; they are usually repeats but may differ in a detail not shown here. Identical values can stand only once.

These compounds were tested against C-X-C chemokine receptor type 6 (Homo sapiens) (UniProt O00574) (assay: APJ beta-arrestin recruitment blockade alongside CXCR6 – cell-based, DiscoveRx, panel, CHO-K1, counter-screen for CXCR6 antagonist project, SAR follow-up (AID 651598)). Settings: CHO-K1 PathHunter beta-arrestin luminescence, antagonist mode; run 5, at 80 µM (top of the series).
Sequence of C-X-C chemokine receptor type 6 (Homo sapiens) (O00574 whole entry, looked up): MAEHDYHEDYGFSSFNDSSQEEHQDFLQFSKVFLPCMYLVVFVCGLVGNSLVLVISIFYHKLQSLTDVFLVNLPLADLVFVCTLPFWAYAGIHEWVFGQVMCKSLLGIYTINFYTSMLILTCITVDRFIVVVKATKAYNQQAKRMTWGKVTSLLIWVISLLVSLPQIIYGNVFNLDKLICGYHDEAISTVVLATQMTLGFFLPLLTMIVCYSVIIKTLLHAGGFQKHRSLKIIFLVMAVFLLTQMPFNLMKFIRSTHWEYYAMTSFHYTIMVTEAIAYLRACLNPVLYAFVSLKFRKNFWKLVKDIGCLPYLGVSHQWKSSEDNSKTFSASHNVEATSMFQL

SMILES	inhibition
COc1cc(C(=O)NC2CC3CCC(C2)N3CC(=O)Nc2ccccc2)cc(OC)c1OC (stereo not drawn)	45.3% and 9.45%
COc1cc(C(=O)NC2CCN(CC(=O)Nc3ccccc3)CC2)cc(OC)c1OC	12%
COc1cc(C(=O)NC2CC3CCCC(C2)N3CC(=O)Nc2ccccc2)cc(OC)c1OC (stereo not drawn)	85.4% and 45.2% and 22.2%
